From PubChem
In the library only some 2.1% were active in any assay of this set; here they are far more common.
FUS yeast rescue: suppressors of FUS proteinopathy in yeast; S. cerevisiae FUS-expressing, growth rescue, OD600, 24 h; Potency, µM (top dose mostly 76.6 µM), usual class: activators; 390,000 tested, 0.24% active; AID 1347120; further: nearly all actives have a fitted effect of over 55% in size
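Yeast FUS proteinopathy model; galactose-induced FUS (2%), starting OD 0.005. Cpds in dilution series, 24hr, 30C, 99% humidity. Abs 600 nm growth. Pos ctrl CP55940 (top 92uM final); neg ctrl DMSO.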
Abeta rescue: restores growth of yeast expressing A-beta42 peptide. yeast expressing A-beta42, growth rescue, OD600, 48 h; response scale: 0% DMSO, 100% iron-clioquinol control. Potency, µM (series often up to 46.1 µM), most hits filed as activators. 410,000 tested, 0.063% active; further: nearly all actives have a fitted effect of over 55% in size
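Yeast growth medium received pinned compounds, then yeast cells expressing toxic A-beta were added; plates incubated at 30 C for 48 hr. Growth read as absorbance at 600 nm, normalized to DMSO and equimolar FeCl3 plus clioquinol controls.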
TDP43 rescue: TDP-43 toxicity inhibition in yeast | AID 652104 | 410,000 tested, 1.8% active | Potency, µM (top dose mostly 46.1 µM), actives largely listed as activators | TDP-43 expressing yeast growth rescue, BacTiter-Glo, 24 h; further: nearly all actives have a fitted effect of over 50% in size
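Galactose-induced TDP-43 yeast, OD600=0.02, compound pinned; 24 hr, 30 deg C; BacTiter-Glo luminescence for growth. Inhibitors of TDP-43 toxicity read as activators.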
aSyn yeast inh: rescues yeast growth from alpha-synuclein toxicity; Yeast expressing alpha-synuclein, growth rescue, BacTiter-Glo, 24 h; Potency, µM (highest dose often 46.1 µM), hits mostly activators; 370,000 tested, 0.14% active; further: nearly all actives have a fitted effect of over 65% in size
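Readout is rescue of growth in alpha-synuclein-expressing yeast, so inhibitors of toxicity appear as activators. Growth after 24 hr at 30 deg C in galactose medium is quantified by luminescence.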
Large screens that a line does not name were inactive. The call rests on the fitted dose curve; in most records, active means well fitted curve in the direction sought with a large enough effect; inconclusive means small, poorly fitted or top-dose-only effect, or another doubt; inactive means no such curve, though single readings can be large; an effect the other way counts as inactive or inconclusive.

Cn1c(SCC(=O)c2ccc3c(c2)NC(=O)CO3)nc2ccccc21	none
COc1ccccc1Nc1nc(Cl)nc(NC(C)(C)C)n1	TDP43 rescue 22µM
CC1(C)CC(=O)N(CC(=O)N2CCN(Cc3ccccc3)CC2)c2ccccc2S1(=O)=O	none (no result: Abeta rescue, TDP43 rescue, aSyn yeast inh)
OCc1cn(-c2ccccc2)nc1-c1cc2ccccc2o1	TDP43 rescue 16µM
CC[C@@H]1Cc2[nH][nH]c(=O)c2[C@@H](c2ccc(Cl)cc2)O1	TDP43 rescue 15.8µM
O=C(Nc1ccccc1)c1cc(C2CCCN(C(=O)CCc3ccccc3)C2)on1 (stereo unspecified)	TDP43 rescue 18µM
O=C(CCCn1ncn2c(cc3occc32)c1=O)N1CCc2ccccc2C1	none
O=S(=O)(NCCOc1ccccc1Cl)c1ccc2oc3ccccc3c2c1	aSyn yeast inh inconclusive
Cc1ccc(S(=O)(=O)c2c(N)n(/N=C/c3ccco3)c3nc4ccccc4nc23)cc1	TDP43 rescue 14µM
CCn1c(COc2ccc(C)cc2)nc2ccccc21	TDP43 rescue 11µM
COc1cccc(C(C)(O)c2nc(-c3cccc(C(C)C)c3)cs2)c1 (stereo unspecified)	FUS yeast rescue inconclusive, TDP43 rescue 18µM
CN1C(=O)C2(Nc3ccccc3-c3nc4ccccc4n32)c2ccccc21 (stereo unspecified)	FUS yeast rescue 50µM
Cc1nc2ccccn2c1C(=O)/C=C/c1cccc([N+](=O)[O-])c1	TDP43 rescue 2.5µM
COc1ccc(CN(Cc2ccccc2)C(=O)c2ccno2)cc1COc1ccc(NC(C)=O)cc1	none (no result: FUS yeast rescue, Abeta rescue, TDP43 rescue)
O=C(NCc1ccc(Cl)cc1)c1ccc(Cl)cc1[N+](=O)[O-]	none
O=C(O)c1cccc(CSc2nnc(-c3cccnc3)o2)c1	none
O=C(c1cc(Cl)cc(Cl)c1)N1CC[C@H]2[C@H](CCCN2Cc2cc(F)cc(F)c2)C1	none (no result: Abeta rescue, TDP43 rescue, aSyn yeast inh)
Cc1ccc2nc(-c3cccc(Br)c3)cc(C(=O)NC3=NCCS3)c2c1	TDP43 rescue 20µM
C=CCN1[C@@H](C)COc2cc(F)ccc2S1(=O)=O	none (no result: Abeta rescue, TDP43 rescue, aSyn yeast inh)
Oc1ccc(Oc2ncc(Cl)cc2Cl)cc1	TDP43 rescue 8.91µM (no result: FUS yeast rescue)
O=C(Nc1ccc(F)c(Cl)c1)c1cc(C2CCCN(C(=O)CCc3ccccc3)C2)on1 (stereo unspecified)	TDP43 rescue 28µM
CN(C)C(=O)COC(=O)c1ccccc1OCC(=O)Nc1ccc(Br)cc1	none (no result: FUS yeast rescue, Abeta rescue, TDP43 rescue)
CCOC(=O)c1c(C)oc2nc(C)nc(NCCCN3CCN(c4cccc(C)c4)C(C)C3)c12 (stereo unspecified)	none (no result: aSyn yeast inh)
CCc1ccccc1N(CC)C(=O)C(=O)Nc1ccc2nc3n(c(=O)c2c1)CCCCC3	TDP43 rescue inconclusive (no result: aSyn yeast inh)
CC(SCc1ccccc1)C(=O)Nc1ccccc1-c1ccccc1 (stereo unspecified)	FUS yeast rescue 18µM
O=C(NCCc1ccccc1Cl)c1sc2ncccc2c1-n1cccc1	FUS yeast rescue inconclusive, TDP43 rescue 18µM (no result: aSyn yeast inh)
C=CCc1cccc(C=NNC(=O)CN2CCN(Cc3ccccc3)CC2)c1O	none (no result: FUS yeast rescue, Abeta rescue, TDP43 rescue)
COC(CNC(=O)[C@H](Cc1ccccc1)NC(C)(C)C(=O)NC1CCCCC1)OC	none (no result: Abeta rescue, TDP43 rescue, aSyn yeast inh)
C[C@H]1[C@@H](OC(=O)NCCc2ccccc2)CC[C@@]23CCCN2C(=O)CCC[C@@H]13	none (no result: Abeta rescue, TDP43 rescue, aSyn yeast inh)
CC1(C)CC(=O)C=C(NC2=CC3OC(c4ccccc4)OCC3OC2=O)C1 (stereo unspecified)	TDP43 rescue 13µM, aSyn yeast inh 13µM (no result: FUS yeast rescue)
Cc1cc(SCC(=O)N2CCN(C(=O)c3ccco3)CC2)c(C)cc1Br	TDP43 rescue 25µM
Cc1ccc2c(c1)N(C(=O)N1CCC(C(=O)NCCc3ccc(Cl)cc3)CC1)CC(C)O2 (stereo unspecified)	Abeta rescue inconclusive (no result: aSyn yeast inh)
Clc1ccc(CSc2nnc(-c3cccnc3)o2)cc1	TDP43 rescue 11.2µM
COc1ccc(OC)c(CNC(=O)CSc2c3c(nc4cc(Cl)ccc24)CCCC3)c1	none (no result: aSyn yeast inh)
CCCCC(C)Sc1nc2c([nH]1)c(=S)n(C)c(=O)n2C (stereo unspecified)	TDP43 rescue inconclusive (no result: FUS yeast rescue)
Cn1nnnc1SCCCNCc1ccccc1OCc1ccc(Cl)cc1	none (no result: aSyn yeast inh)
O=C(CSc1ccccc1)NC1CCCCN(Cc2cccc(Cl)c2)C1=O (stereo unspecified)	none (no result: Abeta rescue, TDP43 rescue, aSyn yeast inh)
CCN(Cc1ccccc1)c1ccc(/C=C(\C#N)c2ccccn2)cc1	none
Cc1ccccc1OCC(=O)NCC(=O)OCC(=O)c1ccc(-c2ccccc2)cc1	none (no result: FUS yeast rescue, Abeta rescue, TDP43 rescue)
